For seven compounds, growth results are on record in PubChem BioAssay (NCI).

Test systems include SK-MEL-2 melanoma; EKVX NSCLC; SN12C renal; UO-31 renal; TK-10 renal; ACHN renal; CAKI-1 renal; A498 renal; CCRF-CEM leukemia; MOLT-4 leukemia; SR leukemia; RPMI-8226 leukemia; OVCAR-8 ovarian; OVCAR-5 ovarian; OVCAR-4 ovarian; SK-OV-3 ovarian; IGROV1 ovarian; OVCAR-3 ovarian; HS 578T breast; NCI/ADR-RES ovarian.
Test in all cases: NCI-60 one-dose screen, 48 h (100 = growth as untreated, 0 = no growth, -100 = all killed)
What all share (settings): 10 µM unless noted

Each structure is given as a SMILES string. The panel holds about 83,000 compounds, 20% with a hit somewhere; the sample as a whole holds those more often.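 Percent growth is the endpoint: 0 to 100 indicates growth inhibition (40 means 60% inhibition), 0 means no net growth, and negative values indicate cell death.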 Unmarked numbers belong to inactive results. The source made the active and inactive calls. Rule for the calls: active = growth percent below 10; inactive = the rest.

In the case of `CCN(CC)C(=O)O/N=C(/C)c1ccccc1`, the growth was 102% in the assay with SK-MEL-2 melanoma; 112% in the assay on EKVX NSCLC; 100% in the assay on SN12C renal; 101% in the assay with UO-31 renal; 87.2% with TK-10 renal; 112% with ACHN renal. The growth in the assay with CAKI-1 renal was 115%; in the assay on A498 renal it was 103%; with CCRF-CEM leukemia it was 100%; with MOLT-4 leukemia, 109%; in the assay with SR leukemia, 104%; in the assay on RPMI-8226 leukemia it was 105%. Also, the growth is 93.3% in the assay with OVCAR-8 ovarian; 103% in the assay with OVCAR-5 ovarian; 80.7% in the assay with OVCAR-4 ovarian; 111% in the assay with SK-OV-3 ovarian; 126% in the assay on IGROV1 ovarian; 109% with OVCAR-3 ovarian. Further, the growth was 123% in the assay on HS 578T breast and 103% with NCI/ADR-RES ovarian.
`COc1ccc2c(c1)OC1=C(C(=O)OC1)C2c1cc(OC)c2c(c1)OCCO2` (stereo not given): the growth in the assay with SK-MEL-2 melanoma is 41.3%; in the assay on EKVX NSCLC it was 55.5%; in the assay on SN12C renal, 27.5%; in the assay with UO-31 renal, 46.2%; in the assay on TK-10 renal, 76.2%; in the assay with ACHN renal, 27.8%. Further, the growth with CAKI-1 renal was 48.1%; in the assay with A498 renal, -1.6% (active); with CCRF-CEM leukemia, 15%; in the assay with MOLT-4 leukemia it was 20.8%; in the assay with SR leukemia it was 27.3%; with RPMI-8226 leukemia it was 25%. Further, the growth is 20.7% with OVCAR-8 ovarian; 32.4% in the assay on OVCAR-5 ovarian; 48% in the assay with OVCAR-4 ovarian; -2.33% (active) in the assay on SK-OV-3 ovarian; 19.3% in the assay with IGROV1 ovarian; -30.4% (active) in the assay on OVCAR-3 ovarian. In addition, the growth is 29.6% with HS 578T breast and 13.9% with NCI/ADR-RES ovarian.
For the compound `O=C(/C=C/c1cn(-c2ccccc2)nc1-c1ccccc1)OCc1cn(-c2cccc([N+](=O)[O-])c2)nn1`, the growth in the assay on SK-MEL-2 melanoma is 87.8%; in the assay on EKVX NSCLC, 85.9%; in the assay on SN12C renal it was 92.7%; in the assay with UO-31 renal, 68.7%; with TK-10 renal it was 98.6%; in the assay with ACHN renal, 90.1%. In addition, the growth was 82.5% in the assay on CAKI-1 renal; 66.7% in the assay on A498 renal; 81.1% with CCRF-CEM leukemia; 85.8% in the assay on MOLT-4 leukemia; 87.4% in the assay with SR leukemia; 80.4% in the assay on RPMI-8226 leukemia. The growth was 82.6% with OVCAR-8 ovarian; 94.1% in the assay on OVCAR-5 ovarian; 83.3% with OVCAR-4 ovarian; 83.5% in the assay with SK-OV-3 ovarian; 98.2% with IGROV1 ovarian; 96.8% in the assay with OVCAR-3 ovarian. For the same compound, the growth is 89.9% in the assay with HS 578T breast and 95.4% in the assay on NCI/ADR-RES ovarian.
Take `CC(C)c1cccc(C#N)c1`: the growth with SK-MEL-2 melanoma is 120%; with EKVX NSCLC, 94%; in the assay with SN12C renal, 97.3%; in the assay on UO-31 renal, 98.7%; with TK-10 renal, 121%; in the assay on ACHN renal, 115%. In addition, the growth in the assay on CAKI-1 renal was 98.9%; in the assay with A498 renal, 92.3%; in the assay with CCRF-CEM leukemia, 90%; in the assay on MOLT-4 leukemia it was 101%; in the assay on SR leukemia, 97.1%; in the assay on RPMI-8226 leukemia, 106%. Moreover, the growth in the assay with OVCAR-8 ovarian is 95.1%; in the assay on OVCAR-5 ovarian it was 112%; in the assay on OVCAR-4 ovarian, 101%; in the assay on SK-OV-3 ovarian, 106%; with IGROV1 ovarian, 115%; in the assay with OVCAR-3 ovarian, 111%. Further, the growth in the assay on HS 578T breast is 101%; in the assay on NCI/ADR-RES ovarian it was 91%.
On to `CCN(CC)CC(=O)Nc1c(C)cc(C(=O)NN)cc1C`, for which the growth with SK-MEL-2 melanoma is 117%; in the assay with EKVX NSCLC, 102%; in the assay on SN12C renal, 98.3%; in the assay on UO-31 renal, 84.7%; in the assay with TK-10 renal, 102%; in the assay on ACHN renal it was 107%. The growth is 95.8% in the assay on CAKI-1 renal; 99.7% in the assay on A498 renal; 114% in the assay with CCRF-CEM leukemia; 85.2% with MOLT-4 leukemia; 88.7% in the assay with SR leukemia; 120% in the assay on RPMI-8226 leukemia. Also, the growth was 107% in the assay with OVCAR-8 ovarian; 103% in the assay on OVCAR-5 ovarian; 99.4% in the assay on OVCAR-4 ovarian; 98.7% in the assay on SK-OV-3 ovarian; 88.9% in the assay with IGROV1 ovarian; 100% in the assay on OVCAR-3 ovarian. The growth with HS 578T breast is 91.1%; with NCI/ADR-RES ovarian, 98.5%.
Take `Oc1ccccc1-c1nnc(COc2ccc(Cl)cc2Cl)o1`: the growth with SK-MEL-2 melanoma is 37.9%; in the assay on EKVX NSCLC, 31.1%; in the assay on SN12C renal, 52.6%; in the assay on UO-31 renal, 30.2%; in the assay on TK-10 renal, 63.7%; with ACHN renal, 43.5%. In addition, the growth with CAKI-1 renal was 41.5%; with A498 renal, 89.9%; in the assay on CCRF-CEM leukemia, 15.5%; with MOLT-4 leukemia, 19.5%; in the assay on SR leukemia, 36%; with RPMI-8226 leukemia, 39.4%. The growth with OVCAR-8 ovarian is 36.8%; in the assay with OVCAR-5 ovarian, 89.1%; in the assay with OVCAR-4 ovarian it was 49.3%; in the assay on SK-OV-3 ovarian, 60.7%; in the assay on IGROV1 ovarian it was 50.7%; with OVCAR-3 ovarian, 20.2%. Also, the growth with HS 578T breast is 78.2%; with NCI/ADR-RES ovarian, 30.6%.
For `COc1cc(CN(c2ccc(C)cc2)C2OC(=O)c3ccccc32)cc(OC)c1OC` (stereo not given), the growth in the assay on SK-MEL-2 melanoma was 55%; in the assay on EKVX NSCLC, 71.8%; in the assay with SN12C renal, 50.1%; with UO-31 renal, 59.7%; with TK-10 renal it was 93.3%; in the assay on ACHN renal it was 56.3%. Further, the growth in the assay on CAKI-1 renal is 49.3%; in the assay on A498 renal, 51.7%; with CCRF-CEM leukemia, 11.5%; in the assay with MOLT-4 leukemia, 17.9%; in the assay with SR leukemia, -6.82% (active); in the assay on RPMI-8226 leukemia, 85.4%. For the same compound, the growth in the assay with OVCAR-8 ovarian is 50.1%; with OVCAR-5 ovarian, 40.3%; with OVCAR-4 ovarian, 65.9%; with SK-OV-3 ovarian, -6.21% (active); with IGROV1 ovarian it was 46.2%; with OVCAR-3 ovarian it was 6.21% (active). Further, the results for the growth in the assay on HS 578T breast and with NCI/ADR-RES ovarian were 59.5% and -16.7% (active), respectively.
